Compound activity: PubChem, National Center for Advancing Translational Sciences (NCATS)
NIH3T3 tox: kills NIH 3T3 cells; NIH 3T3 viability, CellTiter-Glo ATP luminescence, 48-72 h; Potency, µM (series often up to 96.7 µM), usual class: inhibitors; hit rate 4.3% among 94,000; also: nearly all actives have a fitted effect of over 55% in size
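ATP-dependent luminescence (CellTiter-Glo) served as the viability signal for NIH 3T3 cells treated with compound for 48 or 72 hr at 37 °C.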
hNpr1 antagonist: blocks ANP-stimulated signaling of human Npr1 receptor | P16066 | HEK293 hNpr1 GloSensor cGMP, ANP-stimulated luminescence | Potency, µM (doses to about 46.3 µM), hits mostly inhibitors | hit rate 1.6% among 76,000 | AID 1347048; calls by dose curve; also: nearly all actives have a fitted effect of over 60% in size
Target sequence (P16066 whole entry, looked up): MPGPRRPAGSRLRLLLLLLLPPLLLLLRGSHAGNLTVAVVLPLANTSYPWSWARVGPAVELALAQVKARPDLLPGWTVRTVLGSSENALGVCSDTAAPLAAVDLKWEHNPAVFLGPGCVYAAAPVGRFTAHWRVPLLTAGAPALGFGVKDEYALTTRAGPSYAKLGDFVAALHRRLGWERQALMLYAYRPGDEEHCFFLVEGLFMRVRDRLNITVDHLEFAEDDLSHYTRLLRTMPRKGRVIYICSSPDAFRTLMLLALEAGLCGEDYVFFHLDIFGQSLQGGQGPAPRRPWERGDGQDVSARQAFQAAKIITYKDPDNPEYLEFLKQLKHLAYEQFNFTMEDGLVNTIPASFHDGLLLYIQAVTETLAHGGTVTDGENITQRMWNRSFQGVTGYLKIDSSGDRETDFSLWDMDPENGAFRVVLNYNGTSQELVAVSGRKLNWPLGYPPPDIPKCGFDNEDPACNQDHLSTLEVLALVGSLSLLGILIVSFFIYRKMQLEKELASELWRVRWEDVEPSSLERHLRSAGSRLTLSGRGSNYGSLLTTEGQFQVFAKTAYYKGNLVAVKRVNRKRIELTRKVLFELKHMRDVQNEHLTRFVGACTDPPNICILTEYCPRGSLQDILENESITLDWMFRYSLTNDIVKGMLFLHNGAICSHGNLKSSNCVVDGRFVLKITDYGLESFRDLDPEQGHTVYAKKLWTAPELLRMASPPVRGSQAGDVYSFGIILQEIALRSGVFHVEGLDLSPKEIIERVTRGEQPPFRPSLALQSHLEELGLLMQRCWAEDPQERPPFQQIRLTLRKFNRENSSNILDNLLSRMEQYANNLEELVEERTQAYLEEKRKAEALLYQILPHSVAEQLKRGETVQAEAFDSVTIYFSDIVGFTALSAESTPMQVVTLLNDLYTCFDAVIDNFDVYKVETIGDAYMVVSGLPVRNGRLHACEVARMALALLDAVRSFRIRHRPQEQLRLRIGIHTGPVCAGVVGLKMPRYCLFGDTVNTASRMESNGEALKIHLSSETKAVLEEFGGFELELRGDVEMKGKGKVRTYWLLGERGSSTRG
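Compound pre-incubated 30 min at room temperature on GloSensor-loaded HEK293 cells stably carrying hNpr1 and the pGS-40F cGMP biosensor. Stimulation uses hNppA at 0.1 nM final; luminescence is taken at baseline and 20 min post-agonist.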
FLuc inh: blocks purified firefly luciferase enzyme activity; P08659; purified P. pyralis luciferase, luminescence, biochemical; Potency, µM (doses to about 115 µM), hits mostly inhibitors; hit rate 2.5% among 76,000; also: nearly all actives have a fitted effect of over 65% in size
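Inhibitors were tested against purified firefly luciferase in a biochemical, low-substrate format (both substrates at 10uM) and luminescence measured with a CCD imager.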
HEK293 tox: cytotoxic compounds in HEK 293 cells | HEK 293 viability, ATP luminescence (CellTiter-Glo), 48-72 h | Potency, µM (series often up to 115 µM), usual class: inhibitors | hit rate 6.6% among 94,000 | AID 1345083; also: nearly all actives have a fitted effect of over 60% in size
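HEK 293 seeded at 250 cells/well receive compound via pintool. After 48 or 72 hr at 37 degree Celsius, 5% CO2 and 95% humidity, CellTiter-Glo is dispensed and luminescence read following 10 min at room temperature.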
Npr1 antag conf: hNpr1 antagonism, confirmation assay; shares compounds with hNpr1 antagonist; HEK293 hNpr1 cGMP GloSensor luminescence, ANP-stimulated; Potency, µM (series often up to 57.6 µM), hits mostly inhibitors; hit rate 76% among 1,400; calls by dose curve; also: nearly all actives have a fitted effect of over 70% in size
NPR2 antag: hNpr2 antagonism, selectivity versus Npr1; AID 1347046; hit rate 67% among 1,400; Potency, µM (highest dose often 57.6 µM), most hits filed as inhibitors; shares compounds with hNpr1 antagonist; HEK293 hNpr2 GloSensor cGMP luminescence, CNP-stimulated; calls by dose curve; also: nearly all actives have a fitted effect of over 70% in size
FLuc counter: inhibits firefly luciferase, false Npr1 antagonist flag. shares compounds with hNpr1 antagonist. purified FLuc enzyme, luminescence, Km substrate. Potency, µM (top dose mostly 57.6 µM), hits mostly inhibitors. hit rate 0.7% among 1,400
GloSensor ctrl: control cell line activity, Npr1 antagonist counter-screen; shares compounds with hNpr1 antagonist; HEK293 GloSensor cGMP, SNP-stimulated, luminescence; Potency, µM (top dose mostly 57.6 µM), usual class: inhibitors; hit rate 69% among 1,400; calls by dose curve; also: nearly all actives have a fitted effect of over 70% in size
A number is an active result; i = inactive; ? = inconclusive; nt = not tested or not shown. The list is not random: actives were taken first. Their share in the collection is about 11%. Unless noted, calls follow the shape of the dose curve; as a rule, active = well fitted curve in the direction sought with a large enough effect; inconclusive = small, poorly fitted or top-dose-only effect, or another doubt; inactive = no such curve, though single readings can be large; an effect the other way counts as inactive or inconclusive.

SMILES | NIH3T3 tox | hNpr1 antagonist | FLuc inh | HEK293 tox | Npr1 antag conf | NPR2 antag | FLuc counter | GloSensor ctrl
CC(=O)Nc1ccc(S(=O)(=O)N[C@H]2CO[C@H]3[C@@H]2OC[C@@H]3Nc2nccc(-c3ccco3)n2)cc1 | ? | 13µM | i | 25µM | 24µM | 24µM | i | 27µM
COc1ccc(CC(=O)N2CCCN(c3cc(-c4ccc(OC)cc4)[nH]n3)CC2)cc1 | ? | ? | i | ? | ? | ? | i | i
O=C1CC(c2ccccc2)N(C(=O)CNC(=O)c2cc3ccccc3[nH]2)CCCCCCN1 (centres undefined) | i | i | i | ? | nt | nt | nt | nt
CC(C)NC(=O)N1CCNc2cnc(Nc3cccc(C(F)(F)F)c3)nc2C1 | 40µM | 13µM | i | 35µM | 18µM | 22µM | i | 16µM
COc1ccc(-c2noc(CC3CCN(C(=O)c4cc(F)ccc4Cl)CC3)n2)cc1 | ? | 10µM | i | ? | 12.2µM | 13.7µM | i | 10.9µM
CSc1ccc(-c2cccc(CN3CCC(NC(=O)c4cccnc4)CC3)c2)cc1 | i | nt | nt | i | nt | nt | nt | nt
CCc1ccccc1S(=O)(=O)N1CCN(C2CCN(Cc3ccccn3)C2=O)CC1 (centres undefined) | i | i | i | i | nt | nt | nt | nt
CNC(=O)c1cc(C2CC2)cc2onc(C3CCN(C(=O)Cc4ccccn4)CC3)c12 | i | nt | nt | ? | nt | nt | nt | nt
O=C1[C@@H]2C[C@@H](CN2Cc2ccc(C(F)(F)F)cc2)Oc2ccccc2N1Cc1cccnc1 | ? | i | i | 35µM | ? | i | i | i
O=C(NCc1ccc2c(c1)OCO2)c1nc(-c2cccc(C(F)(F)F)c2)c2ccccn12 | i | ? | i | ? | i | i | i | i
CCOc1ccc(C(=O)N2CCCN(c3cc(-c4ccc(Cl)cc4)[nH]n3)CC2)cc1OCC | ? | 11µM | i | ? | 15µM | 17µM | i | 15µM
Cc1c(-c2ccccc2)[nH]c2c(CNC(=O)Cn3ccc(=O)[nH]c3=O)cc(Cl)cc12 | ? | i | ? | ? | nt | nt | nt | nt
O=C(c1cc(F)ccc1F)N1CCC(Cc2nc(-c3ccccc3)no2)CC1 | ? | 5.62µM | i | ? | 7.69µM | 9.68µM | i | 8.62µM
CCCc1ccc(S(=O)(=O)N(C)CC2CCOCC2)cc1 | ? | ? | i | ? | 24µM | ? | i | 19µM
O=C(NC1CC1)c1cc2c(=O)[nH]c(-c3ccccc3)cn2n1 | ? | i | i | ? | nt | nt | nt | nt
Cn1nccc1C(=O)N1CCCN(CCc2ccccc2)c2ccccc21 | ? | ? | i | ? | 19.3µM | 13.7µM | i | i
Cc1ccc(-c2cc(N3CCCN(C(=O)c4cccnc4)CC3)n[nH]2)cc1C | i | i | i | i | nt | nt | nt | nt
COc1ccccc1CC(=O)N1CCCc2ncc(C(=O)Nc3ccc(OC)c(OC)c3)cc21 | i | i | i | ? | nt | nt | nt | nt
Cc1nn(-c2ccc(F)cc2)c(Oc2ccccc2F)c1CCC(=O)N1CCSCC1 | ? | i | i | ? | nt | nt | nt | nt
O=C1NC(=NC2CCCCC2)C2(CCCN([S+](=O)([O-])c3ccccc3)C2)N1c1cccnc1 (centres undefined) | i | nt | nt | i | nt | nt | nt | nt
c1ccc(CCCN[C@H]2CO[C@H]3[C@@H]2OC[C@@H]3n2cc(-c3ccccc3)nn2)cc1 | ? | 10µM | i | ? | 16µM | 20µM | i | 16µM
COc1ccc(C(=O)N2CCN(C(=O)c3nnn4c3COC(c3ccc(Cl)cc3)C4)CC2)c(C)c1 (centres undefined) | ? | 10µM | i | ? | 19.3µM | 19.3µM | i | 13.7µM
COc1cccc(-c2ccc(CN3C4CCC3CN(C(=O)c3ccncc3)C4)cc2)c1 | ? | nt | nt | ? | 12µM | 15µM | i | 14µM
CCNc1cc(N2CCC(CCC(=O)N3CCCN(c4ncccn4)CC3)CC2)ncn1 | i | ? | i | ? | 24µM | ? | i | 24µM
C[S+](=O)([O-])N1CCC(c2nnc3n2C(C(=O)NCc2ccc(Cl)cc2)CC3)CC1 (centres undefined) | i | nt | nt | i | nt | nt | nt | nt
SMILES | NIH3T3 tox | hNpr1 antagonist | FLuc inh | HEK293 tox | Npr1 antag conf | NPR2 antag | FLuc counter | GloSensor ctrl
CCNC(=O)c1coc(COc2ccc3c(c2)C(c2cccc(C)c2)N(C(=O)C2CC2)CC3)n1 (centres undefined) | ? | ? | i | ? | nt | nt | nt | nt
O=C(c1ccc2c(c1)OCO2)N1CCCN(c2cc(-c3ccc(Br)cc3)[nH]n2)CC1 | ? | 18µM | i | ? | 24µM | 24µM | i | 31µM
CC1=C[C@@H](CNC(=O)C2CCCCC2)[C@H](C(C)C)C[C@H]1Cc1nc2ccc(C)cc2[nH]1 | ? | i | i | ? | nt | nt | nt | nt
O=C(Nc1ccc(F)c(F)c1)c1cc2n(n1)CC(c1ccc(Br)cc1)OC2 (centres undefined) | ? | ? | i | ? | 24µM | ? | i | ?
COc1ccc(CN2CCCn3nc(C)c(-c4ccccc4Oc4ccccc4)c32)cc1O | 11µM | 2.5µM | i | 20µM | 22µM | 22µM | i | 4.8µM
O=C1NCCN2CC3(CCN(C(=O)CCC4CCCC4)CC3)CC12 (centres undefined) | i | nt | nt | i | nt | nt | nt | nt
COc1ccc(-c2ccccc2C(=O)NCC2CC2)nn1 | i | nt | nt | i | nt | nt | nt | nt
COc1ccccc1Nc1ccnc(N2CCC(NC(=O)c3ccc(Cl)nc3)CC2)n1 | i | nt | nt | ? | nt | nt | nt | nt
O=C(c1ccc(F)cc1)N1CCCN(c2cc(-c3ccc(F)cc3)[nH]n2)CC1 | i | i | i | ? | nt | nt | nt | nt
Cc1cc(Cl)ccc1-c1ccc(CNC2CN(C(=O)OC(C)(C)C)C2)cc1 | ? | nt | nt | ? | 21.7µM | 21.7µM | i | 19.3µM
COc1ccc(CCCNc2cc(C3CC(O)C3)ncn2)cc1 (centres undefined) | i | 10µM | i | ? | 19.3µM | 19.3µM | i | 13.7µM
CNC(=O)CCn1ncc2cc(OCc3ccccc3-c3cccnc3OC)ccc21 | ? | i | ? | ? | nt | nt | nt | nt
CC(C)Oc1ccc(CNC(=O)c2cc3n(n2)CC(c2ccc(Cl)cc2)OC3)cc1 (centres undefined) | ? | ? | i | ? | ? | i | i | i
Cc1oc(C(O)c2ccccc2F)nc1C(=O)Nc1ccccc1C(N)=O (centres undefined) | ? | 25µM | i | ? | 31µM | 35µM | i | 35µM
